What is called inhibition is the change of the read-out against control, counted positive when it falls.

Calls of active or inactive are those of the source.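 Rule for the calls, unless noted: active = inhibition at or above 50% at 10 µM; inactive = inhibition below 50%.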

Test [1] in a line: inhibitors of TNFa-induced NFkB p65 translocation, primary screen, imaging, HUVEC, MLSMR starter and 10KST1 sets (AID 438;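 active = inhibition above 20% together with a positive visual image hit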;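 note: compound added about 3h40 before a 20 min TNFalpha stimulation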;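 for inhibition: signal is the nuclear over cytoplasmic p65 intensity ratio per well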). The conditions noted are these: HUVEC TNFa-induced p65 nuclear translocation; cell count: measured here: nuclei count (cytotoxicity indicator), at 2.08 µM; inhibition: at 2 µM, stronger effect = higher value, 0% TNFa-plus-vehicle, 100% no-TNFa wells.
The nature of test [2]: inhibitors of mutant huntingtin aggregation, primary screen, imaging, exon1htt(103Q)mCFP cells, high-content imaging (AID 483;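 active = visual image review flags a hit and inhibition of aggregation exceeds 20%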;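 note: compound exposure lasted 3 days before fixation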;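 for nuclei count: percent of the per-plate median nuclei count of sample wells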). The conditions noted are these: exon1htt(103Q)mCFP cell line, aggregate imaging, at 2 µM; inhibition of aggregation: stronger effect = higher value; nuclei count: measured here: cell count, toxicity.
Test [3] is described as follows: inhibitors of E-selectin induction by TNFa, primary screen, imaging, HUVEC, immunofluorescence, MLSMR starter and 10KST1 sets (AID 487;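 active = visually confirmed hit in the image check and inhibition above 20%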;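 for inhibition: signal is fraction of cell area covered by stained E-selectin grains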;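 for nuclei count: 100% = median nuclei count of all wells on the same plate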). The conditions noted are these: HUVEC TNFalpha-induced E-selectin immunofluorescence imaging, at 2 µM; inhibition: stronger effect = higher value; nuclei count: measured here: cell number, toxicity.
Test [4] concerns the target Voltage-gated potassium channel subunit beta-2 (Rattus norvegicus) (UniProt P62483). The test can be described thus: KvBeta enzyme negative modulators, primary screen, biochemical, NADPH fluorescence (AID 622;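 active = fluorescence slope higher than the sample average by over 3 SD, cut at about -0.22 in these data, passing the limit was not always enough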;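 note: slope of raw intensity against log time taken from 70 to 1610 s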). The conditions noted are these: recombinant KvBeta, 4-cyanobenzaldehyde reduction, at 10 µM, stronger effect = higher value.
Test [5] has the same target. Nature of the test: KvBeta positive modulators, primary screen, biochemical, NADPH fluorescence (AID 623;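 active = NADPH fluorescence slope more negative than the mean of all samples by about 3 SD, 99.7% confidence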;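 note: fluorescence intensity change per second fitted from 20 to 320 s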). The conditions noted are these: Recombinant KvBeta, NADPH fluorescence decrease slope, 10 min; at 10 µM; stronger effect = lower value.
The target of test [6] is Alpha-2C adrenergic receptor (Homo sapiens) (UniProt P18825). Nature of the test: modulators of alpha2C/GIRK thallium flux, primary screen, cell-based, HEK293 alpha2C/GIRK1/2 (AID 624;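 active = fluorescence slope after compound addition differing from the mean of all screened samples at 99.7% confidence, in either direction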;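 note: slope of fluorescence ratio to pre-addition baseline per second over 15 to 24 s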). The conditions noted are these: thallium flux BTC fluorescence, at 10 µM, actives lie on both sides.
Test [7] is described as follows: inhibitors of Sendai virus-induced IRF3 signaling, primary screen, TLR/RLR signaling modifier project, cell-based, Sendai virus stimulus, luciferase, 10K MLSCN set (AID 602276).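 Note: firefly luciferase from ISG56 promoter only with Renilla not read in this screen; 0% = Sendai virus plus DMSO and 100% = medium plus DMSO without virus.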 The conditions noted are these: HEK293 RL24 IRF3 luciferase reporter, at 10 µM, stronger effect = higher value. (In general: In a reporter assay the amount or activity of a reporter protein is the signal.)

Test [8] is described as follows: inhibitors of poly I:C-induced TLR3 signaling, primary screen, cell-based, poly I:C stimulus, luciferase, 10K MLSCN set (AID 602277;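 active = inhibition of the reporter signal at or above 50%; inactive = inhibition below 50%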). The conditions noted are these: HEK293-TLR3 RL24 IRF3 luciferase reporter, at 10 µM, stronger effect = higher value.

Alpha-2C adrenergic receptor (Homo sapiens), sequence (P18825 whole entry, looked up): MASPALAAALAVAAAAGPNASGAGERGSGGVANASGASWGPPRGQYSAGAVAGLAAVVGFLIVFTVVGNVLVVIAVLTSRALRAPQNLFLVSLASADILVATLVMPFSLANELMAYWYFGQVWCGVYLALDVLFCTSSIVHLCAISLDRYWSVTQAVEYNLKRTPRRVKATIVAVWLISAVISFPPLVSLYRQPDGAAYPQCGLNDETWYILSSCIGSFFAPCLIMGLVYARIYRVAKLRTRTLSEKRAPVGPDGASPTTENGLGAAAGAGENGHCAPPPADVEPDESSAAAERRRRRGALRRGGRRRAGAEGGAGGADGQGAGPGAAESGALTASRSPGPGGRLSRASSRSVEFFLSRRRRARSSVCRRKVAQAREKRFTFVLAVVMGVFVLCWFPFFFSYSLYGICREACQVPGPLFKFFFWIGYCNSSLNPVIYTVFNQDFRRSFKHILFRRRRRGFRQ
Voltage-gated potassium channel subunit beta-2 (Rattus norvegicus), sequence (P62483 whole entry, looked up): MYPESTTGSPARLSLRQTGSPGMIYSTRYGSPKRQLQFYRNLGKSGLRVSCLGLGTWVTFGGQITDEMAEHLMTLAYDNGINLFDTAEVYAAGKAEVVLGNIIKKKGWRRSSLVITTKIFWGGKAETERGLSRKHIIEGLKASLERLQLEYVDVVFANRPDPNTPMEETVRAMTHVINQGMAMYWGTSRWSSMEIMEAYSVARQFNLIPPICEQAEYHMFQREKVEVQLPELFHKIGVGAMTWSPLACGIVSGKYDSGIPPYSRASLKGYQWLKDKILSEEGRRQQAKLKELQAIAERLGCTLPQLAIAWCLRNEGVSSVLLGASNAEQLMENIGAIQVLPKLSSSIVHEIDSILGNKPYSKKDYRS

`CC(C)(C)C1CCc2[nH]nc(C(=O)O)c2C1` (centres undefined): in test [1], the cell count was determined as 814. Besides, the inhibition in test [1] was -2.8% (inactive); in test [3] it was 2% (inactive); in test [7] it was 12.4% (inactive); in test [8], 16% (inactive). For the same molecule, the inhibition of aggregation in test [2] is 0% (inactive). The values for the nuclei count in test [2] and in test [3] were 104% and 121%, respectively. For the same molecule, the fluorescence slope in test [4] is -0.607 (inactive). Besides, the NADPH fluorescence slope in test [5] is 1.9e-05 (inactive). Also, the slope in test [6] is 0.00808 (inactive).
For the molecule `O=C(NCCCN1CCCC1=O)c1ccc2c(c1)NC(=O)C(N1CCOCC1)S2` (centres undefined), the cell count in test [1] was 431. Also, the inhibition is 7.4% (inactive) in test [1], -21.8% (inactive) in test [3], 6.23% (inactive) in test [7] and 15% (inactive) in test [8]. The inhibition of aggregation in test [2] was -20.6% (inactive). The figures for the nuclei count in test [2] and in test [3] were 114% and 116%, respectively. Further, in test [4], the fluorescence slope was -0.615 (inactive). The NADPH fluorescence slope in test [5] is -3.9e-05 (inactive). Further, the slope in test [6] is 0.00374 (inactive).
Take `Cc1ccc2c(CNCc3ccco3)cc(=O)oc2c1`: the cell count in test [1] was 712. In addition, the inhibition in test [1] was 7.3% (inactive); in test [3] it was -10.2% (inactive); in test [7], -18.6% (inactive); in test [8], -70.4% (inactive). In test [2], the inhibition of aggregation was 21.5% (inactive). In addition, the values for the nuclei count in test [2] and in test [3] were 87.6% and 96.6%, respectively. Also, the fluorescence slope in test [4] was -0.519 (inactive). Moreover, the NADPH fluorescence slope in test [5] was -1.9e-05 (inactive). Further, the slope in test [6] was 0.00495 (inactive).
On to `Cc1nnc2ccc(N3CCN(c4cccc(C(F)(F)F)c4)CC3)nn12`, for which the cell count in test [1] is 596. Besides, the inhibition in test [1] is 5.5% (inactive); in test [3], -68.3% (inactive); in test [7], 3.49% (inactive); in test [8], 11.9% (inactive). Moreover, the inhibition of aggregation in test [2] was -64.5% (inactive). Besides, the nuclei count was 32.1% in test [2] and 134% in test [3]. For the same molecule, in test [4], the fluorescence slope was -0.505 (inactive). In addition, the NADPH fluorescence slope in test [5] was -1.3e-05 (inactive). Besides, in test [6], the slope was 0.00619 (inactive).
On to `O=C(C1CCCO1)N1CCN(Cc2nc3ccccc3c(=O)[nH]2)CC1` (centres undefined), for which the cell count in test [1] was 583. For the same molecule, the inhibition in test [1] was 6.8% (inactive); in test [3], -6.3% (inactive); in test [7], 0.729% (inactive); in test [8], 31% (inactive). Moreover, the inhibition of aggregation in test [2] is 14% (inactive). Moreover, the nuclei count was determined as 125% in test [2] and 104% in test [3]. Further, in test [4], the fluorescence slope is -0.421 (inactive). Moreover, the NADPH fluorescence slope in test [5] is 2.2e-05 (inactive). Also, the slope in test [6] was 0.00673 (inactive).
Take `Cc1cccc(NC(=O)CSc2nnc(-c3cc(C)n(-c4ccccc4)c3C)o2)c1C`: the cell count in test [1] was found to be 590. In addition, the inhibition in test [1] was -16.6% (inactive); in test [3], -27.3% (inactive); in test [7] it was 5.08% (inactive); in test [8], 52.9% (active). Further, the inhibition of aggregation in test [2] was -14.8% (inactive). In addition, the nuclei count in test [2] came to 48%; in test [3], 111%. Further, the fluorescence slope in test [4] was -0.6 (inactive). The NADPH fluorescence slope in test [5] was -1.4e-05 (inactive). In addition, the slope in test [6] was 0.00877 (inactive).
Turning to `S=c1[nH]nc(Cc2ccccc2)n1-c1ccccc1`, the cell count in test [1] was 664. Also, the inhibition is -5.5% (inactive) in test [1], 14.9% (inactive) in test [3], 9.34% (inactive) in test [7] and 20.2% (inactive) in test [8]. Moreover, the inhibition of aggregation in test [2] was -9.4% (inactive). The nuclei count worked out at 111% in test [2] and 106% in test [3]. For the same molecule, in test [4], the fluorescence slope was -0.367 (inactive). Besides, the NADPH fluorescence slope in test [5] was -3.9e-05 (inactive). Also, the slope in test [6] is 0.00525 (inactive).
As for `CCc1nnc(-n2nc(C)cc2-c2ccccc2)n1N`, the cell count in test [1] was 648. Moreover, the inhibition was -2.4% (inactive) in test [1], -20.7% (inactive) in test [3], 15.3% (inactive) in test [7] and 22.1% (inactive) in test [8]. In test [2], the inhibition of aggregation is 0.6% (inactive). Also, the nuclei count was found to be 104% in test [2] and 109% in test [3]. In test [4], the fluorescence slope was -0.551 (inactive). Besides, the NADPH fluorescence slope in test [5] was 2.6e-05 (inactive). In addition, in test [6], the slope is 0.00642 (inactive).
Turning to `Cc1ccc(N2C(=O)c3ccccc3C2Nc2cccnc2)nc1` (centres undefined), the cell count in test [1] came to 513. In addition, the inhibition in test [1] is -7.7% (inactive); in test [3], -91.7% (inactive); in test [7] it was -2.85% (inactive); in test [8], 4.9% (inactive). Besides, the inhibition of aggregation in test [2] is 2.4% (inactive). In addition, the nuclei count in test [2] turned out to be 92.8%; in test [3] it was 138%. Also, the fluorescence slope in test [4] is -0.585 (inactive). Further, the NADPH fluorescence slope in test [5] is 2e-05 (inactive). Moreover, in test [6], the slope was 0.0064 (inactive).
For `O=C(NCc1ccco1)c1ccc2c(=O)n(CC3CCCO3)c(=S)[nH]c2c1` (centres undefined), the cell count in test [1] worked out at 318. The inhibition is -2.6% (inactive) in test [1], -7.4% (inactive) in test [3], 9.53% (inactive) in test [7] and 15.2% (inactive) in test [8]. Moreover, the inhibition of aggregation in test [2] is -6.3% (inactive). For the same molecule, the nuclei count amounted to 120% in test [2] and 101% in test [3]. Further, the fluorescence slope in test [4] is -0.501 (inactive). Besides, the NADPH fluorescence slope in test [5] was -2.2e-05 (inactive). Moreover, the slope in test [6] is 0.00599 (inactive).
In the case of `O=C(CC(SCCO)c1ccc2c(c1)OCO2)c1ccco1` (centres undefined), the cell count in test [1] was 538. The inhibition in test [1] was -10.2% (inactive); in test [3] it was -60.6% (inactive); in test [7], -31.1% (inactive); in test [8], -69.6% (inactive). Besides, in test [2], the inhibition of aggregation was -17.3% (inactive). Further, the nuclei count in test [2] was 114%; in test [3], 128%. In test [4], the fluorescence slope was -0.602 (inactive). The NADPH fluorescence slope in test [5] was -5.3e-06 (inactive). In addition, the slope in test [6] is 0.00625 (inactive).
As for `COc1ccc(NC(=O)CSc2nnc(Cc3cccn3C)n2-c2ccc(F)cc2)cc1OC`, in test [1], the cell count came to 541. Further, the inhibition in test [1] was -1.3% (inactive); in test [3], -59.2% (inactive); in test [7], 12.2% (inactive); in test [8], 27.1% (inactive). Also, the inhibition of aggregation in test [2] is -0.2% (inactive). Also, the nuclei count turned out to be 92.7% in test [2] and 118% in test [3]. The fluorescence slope in test [4] was -0.588 (inactive). The NADPH fluorescence slope in test [5] was -2.4e-05 (inactive). Further, the slope in test [6] was 0.00584 (inactive).
`COc1ccc(-n2c(SCC#N)nc3ccccc3c2=O)cc1`: the cell count in test [1] came to 314. Besides, the inhibition is -4.7% (inactive) in test [1], -11% (inactive) in test [3], -8.69% (inactive) in test [7] and -76.1% (inactive) in test [8]. In test [2], the inhibition of aggregation is -15.4% (inactive). Moreover, the nuclei count stood at 105% in test [2] and 118% in test [3]. Also, the fluorescence slope in test [4] is -0.491 (inactive). In addition, the NADPH fluorescence slope in test [5] was 7e-05 (inactive). Further, the slope in test [6] is 0.00655 (inactive).
On to `COc1ccc(NC(=O)CN(c2ccc(C(C)C)cc2)S(=O)(=O)c2c(C)noc2C)cc1OC`, for which the cell count in test [1] turned out to be 787. In addition, the inhibition was 3.4% (inactive) in test [1], -24.6% (inactive) in test [3], 18.3% (inactive) in test [7] and 41.9% (inactive) in test [8]. Further, the inhibition of aggregation in test [2] was -119% (inactive). The nuclei count in test [2] stood at 123%; in test [3], 108%. Besides, the fluorescence slope in test [4] is -0.617 (inactive). Further, the NADPH fluorescence slope in test [5] was 2e-05 (inactive). Further, the slope in test [6] is 0.00605 (inactive).

The values above are taken from PubChem BioAssay.
